# Measured values as given in PubChem BioAssay (Tox21).
# Unmarked numbers belong to inactive results. The source made the active and inactive calls. The call rests on the fitted dose curve; in most records, active means well fitted curve in the direction sought with a large enough effect in the signal ratio in the repeat runs (not every such curve was filed as active); inconclusive means weak or mixed curves, or effect the other way; inactive means no such curve, though single readings can be large or run the other way; the % refers to the signal ratio.
# Biological target: Estrogen receptor (Homo sapiens) (UniProt P03372)
# Test: qHTS assay to identify small molecule antagonists of the estrogen receptor alpha (ER-alpha) signaling pathway (AID 743069)
# Details: HEK293 ER-alpha-UAS-bla, beta-lactamase ratio, antagonist mode; series mostly up to 69.4 µM; activity, negative = inhibition: at the top concentration
# Source text: National Center for Advancing Translational Sciences [NCATS]
# NIH Chemical Genomics Center [NCGC]
# U.S. Environmental Protection Agency [EPA]
# National Institutes of Environmental Health Sciences [NIEHS]
# National Toxicology Program [NTP]
# U.S. Food and Drug Administration [FDA]
# Estrogen receptor (ER), a nuclear hormone receptor, plays an important role in development, metabolic homeostasis and reproduction. Two subtypes of ER, ER-alpha and ER-beta have similar expression patterns with some uniqueness in both types. Endocrine disrupting chemicals (EDCs) and their interactions with steroid hormone receptors like ER causes disruption of normal endocrine function. To identify the compounds that inhibit ER signaling, an ER-alpha-UAS-bla GripTiteTM cell line (Invitrogen, Carlsbad, CA, USA) containing a beta-lactamase reporter gene under the control of an Upstream Activator Sequence (UAS) stably integrated into HEK293 cells was used to screen the Tox21 10K compound library.
# Tox21 Assay Protocol Summary:
# ER-alpha-bla cells were cultured in assay medium containing 2% charcoal stripped FBS overnight in the culture flasks before the assay was performed. The cells were dispensed at 5,000 cells/5 uL of assay medium per well into black wall/clear-bottom 1536-well plates using a Multidrop Combi (ThermoFisher Scientific, Waltham, MA) dispenser. After the assay plates were incubated at a 37C and 5% CO2 for 4 hr, 23 nL of compounds dissolved in DMSO, positive controls or DMSO only was transferred to the assay plate by a Pintool station (Kalypsys, San Diego, CA), followed by addition of 1 uL of 17beta-estradiol in assay medium using a Flying Reagent Dispenser (Aurora Discovery, San Diego, CA). The plates were incubated at 37C and 5% CO2 for 18 hr. Then 1 uL of LiveBLAzerTM B/G FRET substrate was added using a Flying Reagent Dispenser, the plates were incubated at room temperature for 2 hours, and fluorescence intensity was measured by an Envision plate reader (PerkinElmer, Shelton, CT).
# On the % scale 0 is the no-effect control and ±100 the full control effect; potency means the concentration at half of the fitted maximal effect.
# Chain of Estrogen receptor (Homo sapiens) (P03372 whole entry, looked up): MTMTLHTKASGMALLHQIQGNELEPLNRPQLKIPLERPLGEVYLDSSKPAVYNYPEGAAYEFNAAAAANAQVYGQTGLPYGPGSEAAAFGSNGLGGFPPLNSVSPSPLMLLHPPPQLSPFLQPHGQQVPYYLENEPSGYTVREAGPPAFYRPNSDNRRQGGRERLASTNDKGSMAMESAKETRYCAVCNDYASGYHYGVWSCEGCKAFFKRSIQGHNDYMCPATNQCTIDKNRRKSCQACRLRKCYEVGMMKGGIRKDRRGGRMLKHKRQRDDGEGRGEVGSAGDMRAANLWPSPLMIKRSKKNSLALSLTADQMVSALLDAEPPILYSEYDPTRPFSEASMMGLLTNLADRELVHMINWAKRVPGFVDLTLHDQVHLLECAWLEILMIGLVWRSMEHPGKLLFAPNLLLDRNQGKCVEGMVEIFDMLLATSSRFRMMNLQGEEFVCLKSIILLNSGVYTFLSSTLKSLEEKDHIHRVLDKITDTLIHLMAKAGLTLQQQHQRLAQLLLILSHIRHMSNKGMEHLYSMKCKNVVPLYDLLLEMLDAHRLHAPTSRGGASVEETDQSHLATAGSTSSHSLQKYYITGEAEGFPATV
Compound,"activity, negative = inhibition",Potency
CN1CC[C@@]23CCCC[C@@H]2[C@@H]1Cc1ccc(O)cc13,10.5%,–
CC(=O)[C@H]1CC[C@H]2[C@@H]3CC[C@@H]4C[C@H](O)CC[C@]4(C)[C@H]3CC[C@]12C,10.4%,–
COc1ccc2c(c1)C13CCCC[C@@H]1C(C2)N(C)CC3 (stereo not given in full),11%,–
CN[C@H]1C[C@@H](N)[C@H](O)[C@@H](O[C@@H]2O[C@H](CO)[C@H](O)[C@@H]3OC4(O[C@H]23)O[C@H](C(N)CO)[C@H](O)[C@H](O)[C@H]4O)[C@@H]1O (stereo not given in full),–,inactive
CCCC(C)(COC(N)=O)COC(=O)NC1CC1 (stereo not given),3.22%,–
O=C(NC(=O)c1c(F)cccc1F)Nc1ccc(Cl)c(Oc2ncc(C(F)(F)F)cc2Cl)c1,-1.96%,–
O=C1CCO1,-1.6%,–
C=CCN(C1=NCCN1)c1c(Cl)cccc1Cl,-2.8%,–
[S]=[Sb](=[S])[S][Sb](=[S])=[S],1.79%,–
COC1=CC=C2[C@H]3Cc4ccc(OC)c5c4[C@@]2(CCN3C)[C@H]1O5,–,inactive
Cc1nnc2n1-c1ccc(Cl)cc1C(c1ccccc1)=NC2,–,21.3 µM [inconclusive] (active)
N#CC1(N2CCCCC2)CCCCC1,-1.75%,–
CN1c2ccccc2C(NCCCCCCC(=O)O)c2ccc(Cl)cc2S1(=O)=O (stereo not given),12.6%,–
CNC(C)CC1CCCCC1 (stereo not given),-27.9%,–
C#CC(C)(O)CC (stereo not given),4.58%,–
O=[N+]([O-])c1c(Cl)c(Cl)cc(Cl)c1Cl,37.3%,–
C=CCC1([C@@H](C)CCC)C(=O)NC(=O)NC1=O,-9.35%,–
CNC1(c2ccccc2Cl)CCCCC1=O (stereo not given),–,inactive
O[C@H]1[C@H]2[C@H](O)CCCN2C[C@H]1O,11.5%,–
COC(=O)[C@@H]1[C@H]2CC[C@@H](C[C@H]1OC(=O)c1ccccc1)N2C,6.86%,–

Compound,"activity, negative = inhibition",Potency
Clc1ccc2c(c1)C(c1ccccc1)=NCc1nncn1-2,-10.6%,–
CCOC(=O)C1(c2ccccc2)CCCN(C)CC1 (stereo not given),1.89%,–
CCC/C=C/C=C/C(=O)O[C@H]1/C(=C/C(=O)OC)C[C@H]2C[C@H]([C@@H](C)O)OC(=O)C[C@H](O)C[C@@H]3C[C@H](OC(C)=O)C(C)(C)[C@](O)(C[C@@H]4C/C(=C/C(=O)OC)C[C@H](/C=C/C(C)(C)[C@]1(O)O2)O4)O3,-25.8%,–
C=CCC1(C(C)CCC)C(=O)N=C(S)NC1=O (stereo not given),4.13%,–
CCCSc1cc(OC)c(CCN)cc1OC,8.19% [at 79.1 µM],–
O=C1CCCCC1CN1CCCCC1 (stereo not given),6.65%,–
Cc1cc(C)cc(C(=O)OC2C[C@H]3CC[C@@H](C2)N3C)c1 (stereo not given in full),4.62%,–
CCCCNC(C)(C)[P+](=O)O,-15.9%,–
COc1cc(C[C@H](C)N)c(OC)cc1C,5.95% [at 79.1 µM],–
CNC(=O)OCC[N+](C)(C)C,1.59%,–
O=C(OCCN1CCCCC1)C(O)(c1ccccc1)c1ccccc1,3.63%,–
c1ccccc1,7.96%,–
O=C(C[C@@H]1NCCC[C@H]1O)Cn1cnc2cc(Br)c(Cl)cc2c1=O,10.1%,–
CN1CCCC(=C(c2cccs2)c2cccs2)C1,-7.91%,–
O=C(CCl)c1ccc(Oc2ccc(C(=O)CCl)cc2)cc1,4.22%,–
CC(C)C[C@H](CN)CC(=O)O,0.927%,–
CCCC(=O)OC(C(Cl)(Cl)Cl)P(=O)(OC)OC (stereo not given),-32.6%,–
CN[C@@]1(c2ccccc2Cl)CCCCC1=O,-6.79%,–
CC1(C)S[C@@H]2[C@H](N)C(=O)N2[C@H]1C(=O)O,2.77% [at 32.6 µM],–
COc1ccc2c3c1O[C@H]1[C@@H](O)C=C[C@H]4[C@@H](C2)NCC[C@@]341,–,inactive
